# The list is not random: actives were taken first. Their share in the collection is about 19%.
# BCR signal inh: blocks chronic active B-cell receptor signaling; ABC-DLBCL IkBa-CBG/CBR reporter, luminescence ratio, 4 h; Potency, µM (series often up to 46.1 µM), for inactives: at the top dose activity change, negative = inhibition, hits mostly inhibitors; hit rate 0.05% among 340,000; AID 493014; active = well fitted inhibition curve with a large enough effect in the signal ratio, with a control signal flat, not every such curve was filed as active; inconclusive = small, poorly fitted or top-dose-only effect, or effect the other way, or a change in a side signal; the % refers to the signal ratio;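 also: potency is read from the fitted curve at half-maximal effect; plate controls were basal doxycycline-induced cells for no effect and cells given 10 µM MG132 for full effect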
#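 Cell line TMD8 (human ABC DLBCL), stably expressing tet-inducible CBG68-IkBa fusion and CBR; IMDM/0.5% FBS; cpd up to 46 uM; dox induction, 4 h, 37C/5% CO2; dual luminescence; green/red ratio; MG132 control.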
# DT40 TDP1 no CPT: qHTS for Inhibitors of human tyrosyl-DNA phosphodiesterase 1 (TDP1): qHTS in cells in absence of CPT; hit rate 15% among 420,000; DT40 Tdp1-/- hTDP1 cells, no CPT, ATP luminescence, 48 h; Potency, µM (highest dose often 46.2 µM), for the others: at the highest dose activity change, negative = growth inhibition, hits mostly inhibitors; also: potency is read from the fitted curve at half-maximal effect; % is scaled to controls: 0 for no effect and ±100 for the full control effect; nearly all actives have a fitted effect of over 55% in size
#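 Cells were dispensed at 400 per well, compounds added by pin tool, plates incubated ≥48 hr at 37 °C, then CellTiter-Glo added for 30 min at room temperature before luminescence reading. Line: DT40 Tdp1-/- complemented with hTDP1; camptothecin omitted.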
# MCF10A rerep: induces DNA re-replication in MCF 10a normal breast cells. MCF 10A DNA re-replication, Hoechst nuclear intensity, 48 h. Potency, µM (highest dose often 46.1 µM), for inactives: at the highest dose activity, positive = re-replication, actives largely listed as activators. hit rate 2.9% among 350,000. AID 624296; also: potency is read from the fitted curve at half-maximal effect; % of control where 0% means no effect; nearly all actives have a fitted effect of over 50% in size
# TDP1 cell CPT: DT40-hTDP1 cell growth loss with CPT; chicken DT40 Tdp1-/-;hTDP1 cells + 20 nM CPT, ATP luminescence, 48 h; Potency, µM (top dose mostly 46.2 µM), without a hit: at the highest dose activity change, negative = growth inhibition, hits mostly inhibitors; hit rate 12% among 420,000; AID 686979; also: potency is read from the fitted curve at half-maximal effect; % is scaled to controls: 0 for no effect and ±100 for the full control effect; nearly all actives have a fitted effect of over 55% in size
#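 Chicken DT40 Tdp1-/- cells complemented with human TDP1, 400 cells/well, exposed to compounds plus 20 nM camptothecin for at least 48 h at 37 C; viability read as ATP content by CellTiter-Glo luminescence.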
# SW480 rereplic: inducers of DNA re-replication in SW480 colon cancer cells | SW480 DNA re-replication, Hoechst DNA content imaging, 48 h | Potency, µM (top dose mostly 46.1 µM), inactives show at the highest dose re-replication activation, usual class: activators | hit rate 1.8% among 340,000; also: potency is read from the fitted curve at half-maximal effect; % of control where 0% means no effect; nearly all actives have a fitted effect of over 55% in size
#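 First, 250 cells per well were seeded. Next, compound or vehicle (23 nL) was pinned in, plates sat 48 hr at 37 C. Finally Hoechst was added for 40 min before fluorescence scanning.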
# IL1B secr inh: blocks inflammasome-driven IL-1 beta release | activity change, % at 57.5 µM | THP-1 LPS/ATP IL-1B secretion, AlphaLISA, 16 h; hits give low values | hit rate 4.7% among 360,000 | AID 743279; in the data active = activity change below about -50%; inconclusive = mostly about -30% to -49%; also: % is scaled to controls: 0 for no effect and ±100 for the full control effect
#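 THP-1 cells pretreated 1 hr with compounds (up to 57.5 uM final), then stimulated with LPS (250 ng/mL final) plus ATP (1.25 mM final); secreted IL-1B measured by AlphaLISA after 16 hr, decreased signal indicating inhibition.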
# * marks the source's active call; other numbers are inactive results; ? = inconclusive; nt = no result given; ! = not confirmed by another sample; [ ] = remark or other dose. Unless noted, calls follow the shape of the dose curve; as a rule, active = well fitted curve in the direction sought with a large enough effect; inconclusive = small, poorly fitted or top-dose-only effect, or another doubt; inactive = no such curve, though single readings can be large; an effect the other way counts as inactive or inconclusive.
SMILES,BCR signal inh,DT40 TDP1 no CPT,MCF10A rerep,TDP1 cell CPT,SW480 rereplic,IL1B secr inh
O=C1CCC(c2ccc3c(c2)CCC3)=NN1,2%,-26%,-13%,-13%,-4%,-10
O=C(N/N=C/c1ccc([N+](=O)[O-])o1)c1cc(-c2ccncc2)nc2ccccc12,-15%,3.2µM*,5µM*,7.1µM*,?,-26
C[C@H](CO)N1C[C@H](C)[C@@H](CN(C)C(=O)Nc2ccc(C(F)(F)F)cc2)Oc2ccc(NC(=O)Cc3ccccc3)cc2C1=O,1%,-12%,-1%,?,1%,-22
O=C(Nc1cccc(NC(=O)c2c(F)cccc2F)n1)c1c(F)cccc1F,-4%,?,-2%,-9%,-10%,-17
CN(c1ccccc1)S(=O)(=O)c1cccc(NC(=O)c2cc(=O)c3ccccc3o2)c1,1%,12µM*,26µM*,16µM*,-1%,-52*
COCCCn1c(=NC(=O)c2ccccc2)c(C#N)cc2c(=O)n3cccc(C)c3nc21,4%,?,6.5µM*,-4%,12%,49
Cc1ccccc1OCCCN1C(=O)C(=O)c2cccc(C)c21,-1%,1.8µM*,?,2.6µM*,23%,3
Cc1ccc(-c2c(CN3CCN(c4cc(Cl)ccc4C)CC3)csc2C)cc1,nt,?,nt,16µM*,nt,nt
Cc1ccc(NC(=O)CCn2c(=O)[nH]c3ccsc3c2=O)cc1F,?,-9%,20%,4%,-4%,-16
CCCN(CC1CC1)c1nc(N)c2c(N)nc(OC)cc2c1C#N,?,23µM*,?,16µM*,8%,-27
COc1ccc(-c2csc(NC(=O)CCN3C(=O)C4CC=CCC4C3=O)n2)cc1OC (centres undefined),?,18µM*,-8%,21µM*,-11%,-25
CC1=CC(C#N)(C#N)C(C#N)(C#N)C(c2ccccc2)N1 (centres undefined),1%,nt,nt,nt,nt,nt
O=C(Nc1ccncc1)Nc1ccc(Cl)cc1,0%,?,0%,?,-1%,-94*
O=C(C[n+]1ccc2ccccc2c1)c1ccc2ccc3ccccc3c2c1,nt,4.1µM*,nt,3.3µM*,nt,?
COC(=O)N1CCCCC1c1cc(C(=O)Nc2cccc3c2CCCC3)no1 (centres undefined),nt,?,nt,?,nt,9
Cc1c(C=O)c2ccccn2c1C(=O)c1ccccc1,?,?,18%,-25%,-4%,2
Cc1ccccc1CNC(=O)CCC(=O)N1CC2CCCN2c2ccccc21 (centres undefined),nt,23µM*,nt,18µM*,nt,nt
O=c1c2ccccc2n2c(-c3ccccc3F)nnc2n1CCc1ccccc1,nt,18µM*,nt,?,nt,nt
CC(=O)c1cccc(NC(=O)/C=C/c2ccc([N+](=O)[O-])s2)c1,?,1.5µM*,3.7µM*,1.3µM*,2.9µM*,-104*
O=[N+]([O-])c1ccc2[nH]cc(S(=O)(=O)N3CCN(c4cccc(Cl)c4)CC3)c2c1,?,-14%,10%,?,?,-96*
CCOC(=O)N1CCN(C(=O)COc2cc(=O)n(C)c3ccccc23)CC1,-25%,-2%,1%,-7%,2%,-14
CCOc1ccccc1NC(=O)c1c(NCc2ccc(C)o2)sc2c1CCCCC2,-10%,2.9µM*,nt,4.6µM*,nt,nt
CC(C)c1c(C(=O)NCC2(N3CCOCC3)CCCC2)cnn1-c1nccc(-c2cccs2)n1,nt,-18%,nt,1%[9.04 µM],nt,nt
COc1ccc(N2CCN(S(=O)(=O)CCNC(=O)Cc3ccc(OC)c(OC)c3)CC2)cc1,nt,-23%,nt,-28%,nt,nt
N#Cc1ccc(S(=O)(=O)NCC(=O)OCC(=O)N2CCCC2=O)cc1,-5%,-24%,0%,-22%,-5%,-3
SMILES,BCR signal inh,DT40 TDP1 no CPT,MCF10A rerep,TDP1 cell CPT,SW480 rereplic,IL1B secr inh
COc1ccc(C(=O)C[n+]2ccccc2C)cc1,7%,21µM*,?,16µM*,-1%,7
N#Cc1ccc(-c2nc3ccc(Br)cn3c2Cc2cccc(F)c2)cc1,nt,?,nt,?,nt,-25
Cc1nn(Cc2ccccc2)c2c1C(c1ccncc1)C(C#N)=C(N)O2 (centres undefined),?,23µM*,-4%,21µM*,-4%,49
Cc1cc(C)nc(NC(=S)NC(=O)c2ccccc2F)n1,nt,-23%,-11%,18%,-53%,nt
O=C(Cc1ccccc1)NC(NC(=O)Cc1ccccc1)c1cccc([N+](=O)[O-])c1,6%,18µM*,11%,?,-70%,57
CC(=O)Nc1ccc(C(=O)N2CCCCC2c2cc(C(=O)Nc3cccc(C#N)c3)no2)cc1 (centres undefined),nt,?,nt,?,nt,-20
Nc1ccc(Nc2nc(-c3cc4ccccc4oc3=O)cs2)cc1,-12%,8.2µM*,22%,18µM*,2%,-90*
COc1cc(O)cc2c1[C@@H]1Oc3c(ccc(O)c3CC=C(C)C)[C@@H]1CO2,nt,23µM*,4%,18µM*,-1%,-4
O=C1c2ccccc2C(c2nc3ccccc3[nH]2)N1Cc1ccco1 (centres undefined),nt,-2%,nt,5%,nt,0
